# Unmarked numbers belong to inactive results.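 The calls were made as follows: active = MAPPIT score above the 99th percentile of random reference set scores in the same batch; inactive = at or below it.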
# How the values were obtained:
# Experiment in all cases: MAPPIT interaction score (arbitrary units); higher = stronger binary interaction signal, active = hit call of the paper
# [1] = target: Nacalpha; conditions: MAPPIT configuration: N-N; pair source set: DPIM
# [2] = target: Nedd4; conditions: pair source set: Lit-BM-16
# [3] = target: Nup50; conditions: MAPPIT configuration: N-N; pair source set: DPIM
# [4] = target: Nnk; conditions: MAPPIT configuration: N-N; pair source set: Curagen_high_conf
# [5] = target: Nup153; conditions: MAPPIT configuration: N-N; pair source set: DPIM
# [6] = target: Pen; conditions: MAPPIT configuration: N-N; pair source set: Lit-BM-16
# [7] = target: Not3; conditions: MAPPIT configuration: N-N; pair source set: Finley_Y2H
# [8] = target: Nup107; conditions: MAPPIT configuration: N-C; pair source set: screen_4
# [9] = target: dgt6; conditions: pair source set: Lit-BM-16
# 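Also: HEK293T cells with Epo stimulation, STAT-responsive firefly luciferase reporter, fold induction versus unstimulated cells divided by the larger fold induction of two negative controls lacking either bait or prey.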
binder,measurement,setting,value
eIF3j (protein) MADDWESAADSEVVIRPTAAASVNKWEGEDEDEDIKDSWEDEEEKKDEEKPTKTEAPAKPKPNKALKAKLEQQALLEEEAEAKRLANLSPAEKLAEKLRLQKIQEASDLKHAQEAFGVTSTCGGLDAFNPETKEEFKEFGATLSWKVGQFRESEHFPQFVEDLVRSLCVNLSAADIKKVKMNVEILHSEKLKLEKANAKKPAGKGKGKVTLRTENDDIDGYQKYGNDFTEDYDDFM,MAPPIT interaction score,[1],0.261
comm (protein) MISTTDYPTVETTTTAEELYAEYISAPASSMSPAAIAEHLQQNQITFEIPSAHDLRHIDALNSFNALLQRIGNAAVSYDPAPPSGWSPDGSISTEQLSKSVVLDLADLRDRSEESGESSWWSQIFGDADMHVIINYLWIGVVSSLVILSLVFILFSCYFYRKFRTWKKCNKDIRAQIHAASDSYSSHLVGCDASRLLLHQQMQHPHHRSSEAGFYQIESPPCYTIATGLPSYDEALHHQPRHFAYGMKFVYPSLAAVHHHHHCISNWEKQEPLNKLQKCKLSAAAAVEEDKADSSSSTSASASPSSSESSNLATATPAICINMPSGRQDEEVDNSDSDSAIAVAVAVAQSLQPAAPADDDCASLVVVVAA,MAPPIT interaction score,[2]; MAPPIT configuration: N-C,1.86
same,MAPPIT interaction score,[2]; MAPPIT configuration: N-N,-0.264
Nubp2 (protein) MLDKVKNVIVVLSGKGGVGKSTVSTQLSLALRKNGFKVGLLDIDLCGPSVPYLLGLEGRDIFQCDDGWVPVYTDESQTLAVMSIGFLLKNREDPVIWRGPKKTMMIRQFLTDVRWDELDYLIIDTPPGTSDEHITVMECLKEVGCHGAIIVTTPQEVALDDVRKEITFCKKTGINILGIVENMSGFVCPHCTSCTNIFSSNGGVSLATYAQVPHLGTLPIDPRVGILAGTTTSVLDELPDSTTAEVLTHIVEKLKTMLVS,MAPPIT interaction score,[3],-0.182
mei-S332 (protein) MGSKVEQQYKLLNAELMDQVQKQRLEIGEYRKRVISLEREIMDIREEHVLQNHRQRMENISIVRSLMLSLNVDSDSLAVRQEPAPAAQINRPSGPRRSSREICKDMRRTCALARTTRPISPRRSSSVTSTVSSTSRRSSAEVQSEVVTTRIPEDRRANKPTPPPRRPAELVFDEDDSDDDFDEAVSPVEETQTEQNEENNRLFSIIEENGSEGESTDSSSSCEAIYCDTTFESSPPNAQVTVTPSGRALREVDTNIPVAVSLSRGKETGKGSWLAISVAVEDSPQEPSIQCPRLAVTRPSQSSGIFPDVNGLTPRRSLFNGIGKMAGSTSTPKSFLVEEMPSIRTRSRTAANKKSENTDMSSSFCNNSARPSRSCRPTSLVEPSLKNKLRNGSKGKAKAKK,MAPPIT interaction score,[4],-0.26
Nup50 (protein) MAGKRQATSNLNHENWDLEEEPEERGTFRTATEEELKTRVIKKARRKIAGGSSAAEEDGAEEKTAEPKSVFSGFSGFGKPAASPAAGSPFSFLANVTAPATTSSSEPKKSAFSFGFSSSSSSADRPVSTSICGTASTSSTAPSPLPAKESTSTVDGAKPTTSIFGNISAAKKESSEAKTSSSSTSLTSTMETSEYRESVADLNRSVIKFLQDQMGKSPYCILTPVFKNYDEHLKDLQDEESARTNSTKSKTAQARSQEPVAKVSRASSPPKAATTFTFGKPSAPIGASVSPLAKKPNCTITSGGTTTTTATPLVSFGSTASFTAPVPSSSSIFSLTAKPTGEAKSDDTPKSSIFSFGAKDTTTKKDEPNFSAPKTNGFSFGLKSNNDDKPSTSLFAGFGKAPGGAGDGAKGFSFTNSATPFSLGNIHPPAAAAAPAEEEKEEDTPPKVEFKQVVEDDAIYSKRCKVFIKKDKDFGDRGVGTLYLKPVKDSEKIQLLVRADTNLGNILVNLILSKGIPCQRMGKNNVLMVCVPTPEDSKATSLLLRVKTGDEADDLLEKIKEHIK,MAPPIT interaction score,[5],0.802
same,MAPPIT interaction score,[6],3.66 (active)
Rga (protein) MANLNFQQPPRSIANAALAGRTTGGFGGSSLAGHVTPTSGMFQTDFANSYPGTANYGQAPQQQQQQQQQPQLSPNRNAQLSVGGPAISSGNRNANLFGQRQFVERRAMQGLGSGPMSNMGNFMQTGRGGYGTGGGGGGPLNNFHVFGGGGGSDTSTPALLDPTEFPSLTNARGQNDQTLPQSNPLQPPGSKPYGNFFTSFGMVKQPTSEQSEFTMSNEDFPALPGTQNSDGTTNAVGSVAGTGGSGGASTENHLDGTEKPMNSIVVSGSASGSSGSNVGVVGGNGLGAVGSGIGGLAVGGGGGAGSSGGGGVGGNAASGVVGGSHVGLVGSNSGIGGVNSVPNSNAMMGVGGGLGSGSGSSGSGAGGEHLNDNSSNDKLVKSGVQTSPDGKVTNIPATMVNNQFGMVGLLTFIRAAETDPNLVTLSLGTDLTGLGLNLNSQESLHTTFAGPFVAQPCRAQDVEFNVPPEYLINFAIRDKLTAPVLKKLQEDLLFFLFYTNIGDMMQLMAAAELHSREWRYHVEEKIWITRIPGIDQYEKNGTKERGTFYYFDAQSWKRLSKVFQIDPEKLDKCPNISAFMNGQSV,MAPPIT interaction score,[7],0.172
dgt4 (protein) METPPTPTTTTPPSLTTEGTMDDIQYLLHLEAMRRFQEDSRNVKRQVEEQVRIWLDAKCEYQRDFGRLARLLKCGALQAAVDAHRVSDVNQVDQAAKDIASLRSKLGSDLRPAILDSNDVKQCLEHLNTTHKPRLNLCRQQREFAQNQEALRSLRTAVDGLENGMEMGMIQAMDRLVEDLLPPRETNN,MAPPIT interaction score,[8],1.57
same,MAPPIT interaction score,[9]; MAPPIT configuration: N-C,1.64
same,MAPPIT interaction score,[9]; MAPPIT configuration: N-N,4.36 (active)

# Source: the supplement of paper PMC10105736
